High-throughput results from PubChem BioAssay.
IL2 activator – qHTS of IL-2 Activators | IL-2 activation reporter assay, cell-based qHTS; stimulated with anti-CD3/CD4/CD28 beads; in transgenic mouse T cells | activation, % (series mostly up to about 46 µM) | 0.065% of 360,000 active | AID 652025, 2013; in the data active = activation above about 50%; inconclusive = mostly about 30% to 49%; also: 0% is about no effect
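First, unstimulated transgenic mouse T cells were exposed to compound for 60 min. Next, anti-CD3/anti-CD4-coated beads with anti-CD28 were added. Finally, after 18 h at 37 degrees C, EGFP and DsRed were imaged.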
TCR act – Activators of T cell receptors: qHTS campaign. primary human leukocytes, anti-CD3, IL-2 HTRF, 48 h. Potency, µM (highest dose often 9.22 µM), inactives show top-dose activation of IL-2 secretion, hits mostly activators. 330,000 tested, under 10 active. AID 504894, 2011; also: % of control where 0% means no effect
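TCR engagement came from a-CD3 beads alone, with compounds added to primary human leukocytes for 48 hr. Secreted IL-2 bridged europium cryptate- and d2-labelled anti-IL-2 antibodies, giving FRET emission at 665nm after 320nm excitation.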
p53 reactivation – qHTS assay for re-activators of p53 using a Luc reporter. H1299 p53-A138V BP100-luciferase reporter, luminescence, 24 h. AID 504706, 2011. Potency, µM (highest dose often 92.2 µM), for inactives: top-dose activity change, positive = activation, usual class: activators. 0.063% of 320,000 active; also: potency is read from the fitted curve at half-maximal effect; % of control where 0% means no effect; nearly all actives have a fitted effect of over 45% in size
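p53-null H1299 cells stably carrying temperature-sensitive p53-A138V and a BP100-luciferase reporter were pinned with compounds (4-point, 1:5 series) and held 24 hrs at 37 deg C. Luminescence was read 10 min after detection reagent.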
BRCA1 expr up – qHTS Assay to Identify Small Molecule Activators of BRCA1 Expression. MCF7-BRCA1-FFLuc reporter, luminescence, 48 h; response scale: scaled: vehicle 0%, 10 µM genistein 100%. 1.1% of 380,000 active. AID 624202, 2012. Potency, µM (titrated, usually from 46.1 µM), for the others: at the highest dose activation, actives largely listed as activators; also: potency is read from the fitted curve at half-maximal effect; nearly all actives have a fitted effect of over 80% in size
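MCF7 cells carrying a BRCA1-firefly luciferase reporter (2000 cells/well, phenol-red free MEM) were attached for 2 h at 37 °C, then given compounds for 48 h. Luminescence was read 15 min after luciferase reagent; activity normalized to genistein (10 microM) and DMSO.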
uPA surface inh – qHTS for Inhibitors of Cell Surface uPA Generation | cell surface uPA generation assay, qHTS | Potency, µM (titrated, usually from 38.3 µM), for inactives: at the top dose activity change, negative = inhibition, most hits filed as inhibitors | 0.31% of 330,000 active | AID 540303, 2011; active = well fitted inhibition curve with a large enough effect; inconclusive = small, poorly fitted or top-dose-only effect; inactive = no such curve, though single readings can be large or run the other way; tested in mouse RAW 264.7 cells; also: potency is read from the fitted curve at half-maximal effect; % is scaled to controls: 0 for no effect and ±100 for the full control effect; nearly all actives have a fitted effect of over 55% in size
* = called active by the depositor; [ ] = dose if it differs, or a comment. Compounds with a hit are over-represented: about 1.4% of the library has one in this group of screens. Unless noted, calls follow the shape of the dose curve; as a rule, active = well fitted curve in the direction sought with a large enough effect; inconclusive = small, poorly fitted or top-dose-only effect, or another doubt; inactive = no such curve, though single readings can be large; an effect the other way counts as inactive or inconclusive.

O=C(O)c1ccc2c(c1)C(=O)N(CCc1c[nH]c3ccccc13)C2=O was read as IL2 activator 1, TCR act 3%, p53 reactivation inconclusive, BRCA1 expr up 7.9µM* and uPA surface inh -3%.
Screening COc1ccc(-c2nc3cc(C)ccn3c2NC(=O)c2cccc(F)c2)cc1 returned BRCA1 expr up 10%.
Screening O=C(NCCSc1ccccc1)c1cncc(Br)c1 returned IL2 activator 0, TCR act 6%, p53 reactivation 10%, BRCA1 expr up 7.9µM* and uPA surface inh 3%.
CN(C(=O)CSc1ccc2c(c1)OCCO2)c1ccccc1 was read as IL2 activator 0, p53 reactivation 24%, BRCA1 expr up 10µM* and uPA surface inh -17%.
For Clc1ccccc1OCCn1nnc2ccccc21 the results were IL2 activator -1, TCR act 1%, BRCA1 expr up 11µM* and uPA surface inh 2%.
`CC1CCc2nc(NC(=O)Cc3cccs3)sc2C1` (centres undefined) gave IL2 activator 0, TCR act -6%, p53 reactivation inconclusive, BRCA1 expr up 5.6µM* and uPA surface inh -2%.
COC(=O)CCNC(=O)c1ccc2nc(Cc3ccc(OC)c(OC)c3)oc2c1 was read as IL2 activator 0, TCR act 5%, p53 reactivation 2%, BRCA1 expr up inconclusive and uPA surface inh 15%.
Cc1cccc(NC(=O)CCNS(=O)(=O)c2ccc3c(c2)CCCC(=O)N3)c1C was read as BRCA1 expr up -14%.
For COc1ccc(C(=O)c2oc3ccc(OC)cc3c2N)cc1 the results were IL2 activator 0, TCR act -4%[46.1 µM], p53 reactivation inconclusive, BRCA1 expr up 5µM* and uPA surface inh 6%.
For Cc1ccc(NC(=O)C2(C)Cc3ccccc3C(=O)O2)c(C)c1 (centres undefined) the results were BRCA1 expr up 3%.
Nc1cc(N)[nH]c(=S)n1 was read as BRCA1 expr up 5%.
Screening COc1ccccc1-c1nnc(NC(=O)CSc2nncn2C)s1 returned IL2 activator -3, TCR act 4%, p53 reactivation -6%, BRCA1 expr up 10µM* and uPA surface inh -12%.
Screening Cc1nc(NC(=O)c2cc3ccccc3o2)sc1C returned IL2 activator 4, TCR act -3%, p53 reactivation 53%, BRCA1 expr up -39% and uPA surface inh -7%.
C[C@@H](CO)NC(=O)c1ccc2c3n(nc2c1)-c1ccccc1CO3 was read as IL2 activator 0, TCR act -2%, p53 reactivation 5%, BRCA1 expr up inconclusive and uPA surface inh 1.1µM*.
For O=C(NCCc1ccccc1)c1cccc(NC(=O)C2CCCCC2)c1 the results were IL2 activator -1, TCR act 10%, BRCA1 expr up 84% and uPA surface inh -12%.
Screening O=C(Nc1nc2c(s1)CN(Cc1ccccc1)CC2)C1CCC1 returned IL2 activator 0, TCR act -7%, p53 reactivation 6%, BRCA1 expr up inconclusive and uPA surface inh 7%.
Screening CCOc1ccc(-c2cc(C(=O)NCCc3ccccc3)c3c(-c4ccc(C)cc4)[nH]nc3n2)cc1 returned BRCA1 expr up 0%.
For C=C1C=C(C(F)F)n2ncc(C(=O)NC(C)CC)c2N1 (centres undefined) the results were BRCA1 expr up -7%.
For Cc1ccc(Cn2ccc(-c3cnc(-c4ccccc4)s3)n2)cc1 the results were IL2 activator 0, TCR act -3%, p53 reactivation 28%, BRCA1 expr up 74% and uPA surface inh 8%.
CCOC(=O)c1sc(NC(=O)c2ccc(Cl)s2)cc1C was read as IL2 activator -2, TCR act -4%, p53 reactivation 19%, BRCA1 expr up 4.5µM* and uPA surface inh -8%.
Screening COc1ccc(-c2noc(CSc3nnc(-c4ccncc4)n3-c3ccc(C)cc3)n2)cc1OC returned BRCA1 expr up -4%.
`O=C(Nc1ccc(Br)cc1Cl)c1cnn2c1NC(=C1CC1)C=C2C(F)F` gave BRCA1 expr up 4%.
Screening COc1ccc(C(=O)O/N=C(\N)c2ccccc2)c(OC)c1 returned IL2 activator 0, TCR act -3%[46.1 µM], BRCA1 expr up -37% and uPA surface inh 4µM*.
`O=C(NCCc1cccs1)c1ccc(Cl)c(Cl)c1` gave IL2 activator -2, TCR act 4%, p53 reactivation 17%, BRCA1 expr up 4µM* and uPA surface inh -3%.
For CCNc1nc(OC)nc(Oc2ccc(=O)[nH]n2)n1 the results were BRCA1 expr up 10%.
Screening Oc1ccc(N2CCN(C(c3ccc(Cl)cc3)c3nnnn3Cc3ccc(F)cc3)CC2)cc1 (centres undefined) returned BRCA1 expr up -51%.
`CC(C)=CCC/C(C)=C/CNC(=O)C[C@H]1C[C@H](C(=O)N2CCCCC2)[C@@]2(C)c3[nH]c4cc(CCC(=O)N(C)C)ccc4c3CCN2C1=O` gave IL2 activator -1, TCR act 4%[46.1 µM], p53 reactivation -1%, BRCA1 expr up 0% and uPA surface inh inconclusive.
For O=C(Cn1ncc2c1-c1ccccc1OC2)N1CCN(c2ccccc2)CC1 the results were BRCA1 expr up 0%.
`CCOc1ccccc1CNS(=O)(=O)c1ccc(-c2cnc(C3CC3)o2)cc1` gave IL2 activator -1, TCR act -1%, p53 reactivation 3%, BRCA1 expr up -41% and uPA surface inh 0.28µM*.
Cc1cccc2nc(CSc3nc4ccccc4[nH]3)cn12 was read as IL2 activator -3, TCR act 3%, p53 reactivation 0%, BRCA1 expr up inconclusive and uPA surface inh -4%.
For Cc1ccc(S(=O)(=O)N2CCN(c3nc(-c4ccncc4)nc4ccccc34)CC2)cc1 the results were BRCA1 expr up 0%.
O=C(Nc1ccc2c(c1)OCO2)c1cncc(Br)c1 was read as IL2 activator 0, TCR act 1%, p53 reactivation inconclusive and BRCA1 expr up 10µM*.
CCOc1ccc(N(CC(=O)Nc2ccc(C)c(C)c2)S(C)(=O)=O)cc1 was read as IL2 activator -1, p53 reactivation 0%, BRCA1 expr up 2µM* and uPA surface inh 3%.
Screening CCCCN1C(=O)C(=O)N(CC(=O)N2CCN(c3ccccc3)CC2)C1=O returned IL2 activator 11, TCR act 7%, p53 reactivation 0%, BRCA1 expr up 7% and uPA surface inh 2%.
COc1ccc(Br)cc1Cn1nnc(C(=O)Nc2ccc(C)cc2C)c1N was read as BRCA1 expr up -17%.
